Drawing on PubChem BioAssay AID623957 (NMMLSC, 2012), this text covers outcome for 31 compounds.

Structures are written as SMILES. The source made the active and inactive calls.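 How the source made its calls: active means compounds whose fitted half-maximal concentration for lowering the signal is under 100 µM; inactive means the rest.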

The test can be described thus: fluorescence change in empty-vector K562 cells, dose response, counter-screen for ABCB6 inhibitor project, cell-based, flow cytometry, cherry pick set 1 (AID 623957). The settings on record: K562 vector-only cells, 1 h; series mostly up to 100 µM.
For the compound `CCOC(=O)CNC(=O)CCc1nnc2ccc(N3CCC(C)CC3)nn12`, the compound was classed as inactive. `CCN1CCN(C(=O)CCc2nnc3ccc(N4CCC5(CC4)OCCO5)nn23)CC1`: the compound was called inactive.

Turning to `COCCNC(=O)CCc1nnc2ccc(N3CCC(C)CC3)nn12`, the result was inactive.

On to `CCOC(=O)C1CCN(C(=O)CCc2nnc3ccc(N4CCN(C)CC4)nn23)CC1`, for which the result was inactive. The result for `CC(C)CCNC(=O)CCc1nnc2ccc(N3CCC(C)CC3)nn12` reads “inactive”; that for `COC(=O)C(NC(=O)CCc1nnc2ccc(N3CCC(C)CC3)nn12)C(C)C` (stereo unspecified), “inactive”; that for `O=C(CCc1nnc2ccc(N3CCC4(CC3)OCCO4)nn12)N1CCCCC1`, “inactive”. The result for `CC1CC(C)CN(C(=O)CCc2nnc3ccc(N4CCCCC4)nn23)C1` (stereo unspecified) reads “inactive”; that for `CCOCCCNC(=O)CCc1nnc2ccc(N3CCCCC3)nn12`, “inactive”.

For the compound `Cc1cccc(CS(=O)(=O)c2ncc(Cl)c(C(=O)Nc3ccc(F)cc3)n2)c1`, the compound was classed as inactive.

`O=C(Nc1ccc(F)cc1)c1nc(S(=O)(=O)Cc2ccccc2)ncc1Cl`: the outcome was inactive. Take `Cc1cccc(NC(=O)c2nc(S(=O)(=O)Cc3ccccc3)ncc2Cl)c1`: the compound was classed as inactive.

On to `COC(=O)C(NC(=O)CCc1nnc2ccc(N3CCCCC3)nn12)C(C)C` (stereo unspecified), for which the call was inactive.

For `CC1CCN(c2ccc3nnc(CCC(=O)N4CCCCC4)n3n2)CC1`, the compound was classed as inactive.

As for `COCCCNC(=O)CCc1nnc2ccc(N3CCC(C)CC3)nn12`, the result was inactive. Consider `Cc1cccc(CS(=O)(=O)c2ncc(Cl)c(C(=O)Nc3c(C)cccc3C)n2)c1`, for which the result was inactive.

Consider `CCCNC(=O)CCc1nnc2ccc(N3CCC(C)CC3)nn12`, for which the compound was classed as inactive. For `CCN(CC)CCNC(=O)CCc1nnc2ccc(N3CCC(C)CC3)nn12`, the result was inactive. `CCC(C)NC(=O)CCc1nnc2ccc(N3CCC(C)CC3)nn12` (stereo unspecified): the compound was called inactive. The result for `Cc1ccc(NC(=O)c2nc(S(=O)(=O)Cc3ccccc3)ncc2Cl)cc1` reads “inactive”; that for `CN1CCN(C(=O)CCc2nnc3ccc(N4CCC5(CC4)OCCO5)nn23)CC1`, “inactive”; that for `O=C(CN1CCCCC1)Nc1cccc(Br)c1`, “inactive”. On to `CCOC(=O)C(C)NC(=O)CCc1nnc2ccc(N3CCC(C)CC3)nn12` (stereo unspecified), for which the compound was classed as inactive. On to `CC1CCN(c2ccc3nnc(CCC(=O)NC(C)C)n3n2)CC1`, for which the compound was classed as inactive. `COC(=O)c1ccc(NC(=O)c2nc(S(=O)(=O)Cc3cccc(C)c3)ncc2Cl)cc1`: the outcome was inactive. `CCOC(=O)C(C)NC(=O)CCc1nnc2ccc(N3CCCCC3)nn12` (stereo unspecified): the compound was classed as inactive.

Consider `CC1CCN(c2ccc3nnc(CCC(=O)NCCCOC(C)C)n3n2)CC1`, for which the outcome was inactive. `CCOC(=O)N1CCN(CC(=O)Nc2ccc(C)cc2)CC1`: the result was inactive. Consider `CCN(CC)S(=O)(=O)c1cccc(-n2c(O)c(C=Nc3ccccc3C(=O)O)c3ccccc3c2=O)c1`, for which the result was inactive. For `CCc1ccc(CNC(=O)C2Cc3cc(S(=O)(=O)N4CCCC4)ccc3N2C(C)=O)cc1` (stereo unspecified), the compound was called inactive. Turning to `CC1CCN(C(=O)CCc2nnc3ccc(N4CCC5(CC4)OCCO5)nn23)CC1`, the outcome was inactive.
